The results in this text go back to PubChem BioAssay (NCI).

Several values for one entry are separate records, joined by “and”; a condition that tells them apart may be missing. Identical values can stand only once. This is part of a sample that, as a whole, favours compounds with a hit. Of some 83,000 tested, about 20% had one in any assay.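 Activity criterion: percent growth below 10, measured after cells in 96-well plates were exposed to a single compound concentration for 48 hours.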 Unmarked numbers belong to inactive results. Activity calls are given as the source filed them.

This assay deals with MDA-MB-468 breast. As to the kind of experiment: NCI-60 one-dose screen, 48 h (100 = growth as untreated, 0 = no growth, -100 = all killed). Particulars: 10 µM unless noted.
Turning to `COc1ccc(NC(N)=NCCCOc2ccc(F)cc2)cc1`, the growth was 66.2%.
As for `Cc1ccc(/C=N/Nc2nc(Nc3ccccc3)nc(Nc3ccc(S(N)(=O)=O)cc3)n2)cc1`, the figure is 65%.
Then `Brc1ccc(-c2nn(-c3ccccc3)cc2-c2nn[nH]n2)s1`, with 98.8%; and `O=c1ccn(C2OC(F)(CO)C(O)C2F)c(=O)[nH]1` (stereo not given), with 126%.
With `CCOc1ccc(Nc2nc(-c3ccc4c(c3)NC(=O)CO4)cs2)cc1`, the growth was 17.8%.
Regarding `NCCCNc1nc2ccccc2c2c(=O)c3cc(OC(F)(F)F)ccc3sc12`, the growth is -69.8% (active).
As for `COC(=O)C(Cc1cn(C(C)=O)c2ccccc12)P(=O)(OC)OC` (stereo not given), the figure is 101%; as for `CCOC(=O)C(=CNc1ccccc1[N+](=O)[O-])C(=O)OCC`, 86%; as for `Nc1ncc(-c2ccc3ncnc(N4CCc5cc(F)c(Cl)cc54)c3c2)cc1C(F)(F)F`, -26.1% (active).
For `COc1ccc(-c2cc(-c3cc(OC)ccc3O)[nH]c(=O)c2C#N)cc1`, the growth was 59.5%.
In the case of `CCCCCCCCCCC(CN(CC)CC)C(O)c1ccccc1` (stereo not given), the growth was -61.2% (active).
Then `O=C(CN1CCOCC1)N1CCOCC1`, with 108% and 116%; and `COc1cc(Cl)cc(-c2nn(-c3cccc(NC(=O)Nc4cc(C(F)(F)F)cc(C(F)(F)F)c4)c3)cc2-c2ccncc2)c1`, with -2.95% (active).
Take `O=C(NCCNC(=O)c1ccc(Cl)cc1Cl)c1ccc(Cl)cc1Cl`: the growth was 104%.
Regarding `Cc1cc(C)n(-c2nc(-c3cccs3)c(C#N)c(=O)[nH]2)n1`, the growth is 112%.
